From PubChem BioAssay AID1345085 (National Center for Advancing Translational Sciences (NCATS), 2018)
Inconclusive results are not listed. Calls of active or inactive are those of the source. Calls come from the whole dose curve; as a rule, active = well fitted cell-killing curve with a large enough effect; inconclusive = small, poorly fitted or top-dose-only effect, or effect the other way; inactive = no such curve, though single readings can be large or run the other way.

Test system: JEG-3
Assay: Confirmatory qHTS for gynecologic anti-cancer compounds from libraries of approved drugs and bioactive compounds; note: nearly all actives have a fitted effect of over 55% in size
Settings: gynecologic cancer cell panel viability, ATPlite luminescence, 48 h; series mostly up to 57.6 µM
In short: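 Viability is measured as ATP-dependent luciferase light using ATPlite, read 15 min after reagent addition at room temperature. Compounds, in DMSO, span 57.5 uM down to 0.977 nM over 11 threefold steps for 48 h.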
Potency is the fitted concentration of half-maximal effect.

Row | Structure (SMILES) | Potency
1 | CN(C)c1ccc(-c2nc3ncc(Cl)c(N4CCN(CC(=O)Nc5nccs5)CC4)c3[nH]2)cc1 | inactive
2 | O=C1N(c2ccccc2)c2ccccc2C1(Cc1ccncc1)Cc1ccncc1 | inactive
3 | NC(=O)c1cnc(-c2ccc(C3(N)CCC3)cc2)c(-c2ccccc2)c1 | 30.6 µM (active)
4 | C=CC(=O)Nc1cccc(Oc2nc(Nc3ccc(N4CCN(C)CC4)cc3)ncc2Cl)c1 | 24.3 µM (active)
5 | CCC(=O)N1CCN(c2ccc(-n3c(=O)ccc4cnc5ccc(-c6cnc7ccccc7c6)cc5c43)cc2C(F)(F)F)CC1 | 6.27 µM (active)
6 | CCN(CC)CCCC(C)Nc1c2ccc(Cl)cc2nc2ccc(OC)cc12 (configuration not stated) | 43.2 µM (active)
7 | COc1cc(N2CCC(N3CCN(C)CC3)CC2)ccc1Nc1ncc(Cl)c(Nc2ccccc2S(=O)(=O)C(C)C)n1 | 19.3 µM (active)
8 | CN(C[C@@H]1COCCO1)S(=O)(=O)Nc1ccc2ccc3ncc(-c4cnn(C)c4)cc3c(=O)c2c1 | inactive
9 | OC[C@H]1O[C@@H](n2cnc3c(=S)nc[nH]c32)[C@H](O)[C@@H]1O | 4.85 µM (active)
10 | CCC1=CC2CN(C1)Cc1c([nH]c3ccccc13)[C@@](C(=O)OC)(c1cc3c(cc1OC)N(C)[C@H]1[C@@](O)(C(=O)OC)[C@H](OC(C)=O)[C@]4(CC)C=CCN5CC[C@]31[C@@H]54)C2 (some centres not stated) | 0.0943 µM (active)
11 | Nc1ccccc1NC(=O)c1ccc(CNc2nccc(-c3cccnc3)n2)cc1 | 2.17 µM (active)
12 | Cc1ccc(C(=O)N(CCCN)C(c2oc3cc(Cl)ccc3c(=O)c2Cc2ccccc2)C(C)C)cc1 (configuration not stated) | 0.109 µM (active)
13 | CCCCN(CCCC)C(=O)CN1C[C@H](c2ccc3c(c2)OCO3)[C@@H](C(=O)O)[C@@H]1c1ccc(OC)cc1 | inactive
14 | Cc1ccc(C(N)=O)cc1Nc1nccc(-c2cn(C(C)C)c3cnccc23)n1 | 7.69 µM (active)
15 | CN(C)C/C=C/C(=O)Nc1cc2c(Nc3ccc(F)c(Cl)c3)ncnc2cc1OC1CCOC1 (configuration not stated) | 19.3 µM (active)
16 | CC(C)(C)C(=O)OCOP(=O)(COCCn1cnc2c(N)ncnc21)OCOC(=O)C(C)(C)C | 2.43 µM (active)
17 | COc1cccc2c1C(=O)c1c(O)c3c(c(O)c1C2=O)C[C@@](O)(C(=O)CO)C[C@@H]3O[C@H]1C[C@H](N)[C@H](O[C@@H]2CCCCO2)[C@H](C)O1 | 13.7 µM (active)
18 | COc1ccc(-c2ccc3c(N4CCOCC4C)nc(N4CCOCC4C)nc3n2)cc1CO (configuration not stated) | inactive
19 | CC(C)c1nn(-c2c(Cl)cccc2Cl)c2nc(Cc3ccc(OCCO)cc3)[nH]c(=O)c12 | 0.0685 µM (active)
20 | CC(Oc1ccc2[nH]nc(/C=C/c3cnn(CCO)c3)c2c1)c1c(Cl)cncc1Cl (configuration not stated) | 6.85 µM (active)
21 | CCN(CC)CCNC(=O)c1c(C)[nH]c(/C=C2\C(=O)Nc3ccc(F)cc32)c1C | 25.1 µM (active)

Row | Structure (SMILES) | Potency
22 | CCCCc1oc2ccc(NS(C)(=O)=O)cc2c1C(=O)c1ccc(OCCCN(CCCC)CCCC)cc1 | 27.3 µM (active)
23 | Cn1cc(-c2ccc3ncc(Cc4ccc5ncccc5c4)n3n2)cn1 | inactive
24 | COc1ccc(-c2nc3ccc(C4=NNC(=O)CC4C)cc3[nH]2)cc1 (configuration not stated) | 21.7 µM (active)
25 | Cc1c(NC(=O)OCC2COCCN2)cn2ncnc(Nc3ccc4c(cnn4Cc4cccc(F)c4)c3)c12 (configuration not stated) | 30.6 µM (active)
26 | CCN(CC)CCCC(C)Nc1ccnc2cc(Cl)ccc12 (configuration not stated) | inactive
27 | Cc1cnc(Nc2ccc(F)cc2Cl)nc1-c1c[nH]c(C(=O)NC(CO)c2cccc(Cl)c2)c1 (configuration not stated) | inactive
28 | CCCC(=O)O[C@]1(C(=O)CCl)[C@@H](C)C[C@H]2[C@@H]3CCC4=CC(=O)C=C[C@]4(C)[C@@]3(F)C(=O)C[C@@]21C | 10.9 µM (active)
29 | O=c1c2ccccc2nc2n1CCc1c-2[nH]c2ccccc12 | inactive
30 | Cc1csc(NC(=O)c2sc3nc4c(c(C(F)(F)F)c3c2N)CCC4)n1 | 13.7 µM (active)
31 | CNc1nc(Nc2ccc(C(=O)N3CCOCC3)cc2OC)ncc1Cl | inactive
32 | CC(C)Oc1ccc2c(=O)c(-c3ccccc3)coc2c1 | 24.3 µM (active)
33 | CCN1CCN(Cc2ccc(Nc3ncc(F)c(-c4cc(F)c5nc(C)n(C(C)C)c5c4)n3)nc2)CC1 | 9.68 µM (active)
34 | Cc1[nH]c2ccccc2c1CCNCc1ccc(/C=C/C(=O)NO)cc1 | 0.193 µM (active)
35 | CCc1c2c(nc3ccc(O)cc13)-c1cc3c(c(=O)n1C2)COC(=O)[C@]3(O)CC | 0.122 µM (active)
36 | CS(=O)(=O)c1ccc(-c2cnc(N)c(C(=O)Nc3ccccc3)n2)cc1 | inactive
37 | CNC1CCC(N(Cc2cccc(-c3ccncc3)c2)C(=O)c2sc3ccccc3c2Cl)CC1 (configuration not stated) | 27.3 µM (active)
38 | O=C(Nc1cccnc1)N1CCC(Cc2cccc(Oc3ccc(C(F)(F)F)cn3)c2)CC1 | 7.69 µM (active)
39 | Cn1cnc2c(F)c(Nc3ccc(Br)cc3Cl)c(C(=O)NOCCO)cc21 | inactive
40 | COc1cccc2cc(-c3nc(C4CCC(C(=O)O)CC4)n4ncnc(N)c34)[nH]c12 (configuration not stated) | inactive
41 | CC[C@H](CC#N)OC(=O)N[C@@H](C)c1cccc(NC(=O)Nc2ccc(-c3cnco3)c(OC)c2)c1 | 15.3 µM (active)
42 | Nc1ccn([C@@H]2O[C@H](CO)[C@@H](O)C2(F)F)c(=O)n1 | inactive

Row | Structure (SMILES) | Potency
43 | CC[C@@]1(O)C(=O)OCc2c1cc1n(c2=O)Cc2cc3cc(O)ccc3nc2-1 | 0.217 µM (active)
44 | CN(NC(=O)CC(=O)NN(C)C(=S)c1ccccc1)C(=S)c1ccccc1 | 0.109 µM (active)
45 | Cc1cnc(Nc2ccc(CN3CCOCC3)cc2)nc1Nc1cccc(S(=O)(=O)NC(C)(C)C)c1 | 9.68 µM (active)
46 | CNC(=O)c1ccccc1Sc1ccc2c(/C=C/c3ccccn3)n[nH]c2c1 | 13.7 µM (active)
47 | O=C(c1ccc(F)c(F)c1Nc1ccc(I)cc1F)N1CC(O)([C@@H]2CCCCN2)C1 | 24.3 µM (active)
48 | COc1cc2c(Nc3ccc(NC(=O)c4ccccc4)cc3)ncnc2cc1OCCCN1CCOCC1 | 27.3 µM (active)
49 | CCc1nc(C(N)=O)c(Nc2ccc(N3CCC(N4CCN(C)CC4)CC3)c(OC)c2)nc1NC1CCOCC1 | inactive
50 | CC(C)n1nc(-c2cc3cc(O)ccc3[nH]2)c2c(N)ncnc21 | 17.2 µM (active)
51 | CN1C2CCC1CC(OC(=O)[C@H](CO)c1ccccc1)C2 (some centres not stated) | inactive
52 | CCN1C[C@H](C)n2c(c(O)c3c(=O)n(Cc4ccc(F)c(Cl)c4)nc(C(=O)NC)c32)C1=O | inactive
53 | Cn1cnc([N+](=O)[O-])c1Sc1ncnc2nc[nH]c12 | 8.63 µM (active)
54 | CCCC(Nc1nc(-c2ccc(NC(=O)NCC)c(OC)c2)ncc1C)c1cccnc1 (configuration not stated) | 0.153 µM (active)
55 | COc1ccc(CCC(=O)c2c(O)cc(O[C@@H]3O[C@H](CO)[C@@H](O)[C@H](O)[C@H]3O[C@@H]3O[C@@H](C)[C@H](O)[C@@H](O)[C@H]3O)cc2O)cc1O | inactive
56 | CCOc1cc2ncc(C#N)c(Nc3ccc(F)c(Cl)c3)c2cc1NC(=O)/C=C/CN(C)C | 30.6 µM (active)
57 | Oc1cn2c(n1)Nc1ccc(Cl)c(Cl)c1C2 | inactive
58 | CCS(=O)(=O)N1CCN(c2ccc(Nc3ncc(C(N)=O)c(NC4CC4)n3)cc2)CC1 | 9.68 µM (active)
59 | CC(Oc1cc(-n2cnc3ccc(CN4CCN(C)CC4)cc32)sc1C(N)=O)c1ccccc1C(F)(F)F (configuration not stated) | 1.93 µM (active)
60 | COC(=O)c1ccc2c(C(=Nc3ccc(N(C)C(=O)CN4CCN(C)CC4)cc3)c3ccccc3)c(O)[nH]c2c1 | inactive
61 | CN1CCN(Cc2ccc(NC(=O)Nc3ccc(Oc4cc(NC(=O)C5CC5)ncn4)cc3)cc2C(F)(F)F)CC1 | 0.243 µM (active)
62 | CCN(CC)CCOc1ccc(/C(=C(\Cl)c2ccccc2)c2ccccc2)cc1 | 89.1 µM (active)
